# Screening results as filed in PubChem.
# USP10 block = inhibitors of human USP10 deubiquitinase; purified USP10, Ub-rhodamine fluorescence, 60 min; inhibition, % at 20 µM; hit rate 1.1% among 47,000
# USP7 inh = inhibitors of human USP7 deubiquitinase; purified USP7, Ub-rhodamine cleavage fluorescence; hit rate 0.3% among 47,000; AID 1645854; inhibition, % at 20 µM
# USP30 block = human USP30 deubiquitinase inhibition | purified USP30, Ub-rhodamine cleavage fluorescence | inhibition, % at 25 µM | AID 1645860 | hit rate 5.3% among 47,000
# USP17 inh = blocks human USP17 ubiquitin-rhodamine cleavage; purified USP17, Ub-rhodamine cleavage fluorescence, 3 h; A8MUK1; inhibition, % at 50 µM; AID 1645855; hit rate 6.5% among 47,000
# Target sequence (A8MUK1 whole entry, looked up): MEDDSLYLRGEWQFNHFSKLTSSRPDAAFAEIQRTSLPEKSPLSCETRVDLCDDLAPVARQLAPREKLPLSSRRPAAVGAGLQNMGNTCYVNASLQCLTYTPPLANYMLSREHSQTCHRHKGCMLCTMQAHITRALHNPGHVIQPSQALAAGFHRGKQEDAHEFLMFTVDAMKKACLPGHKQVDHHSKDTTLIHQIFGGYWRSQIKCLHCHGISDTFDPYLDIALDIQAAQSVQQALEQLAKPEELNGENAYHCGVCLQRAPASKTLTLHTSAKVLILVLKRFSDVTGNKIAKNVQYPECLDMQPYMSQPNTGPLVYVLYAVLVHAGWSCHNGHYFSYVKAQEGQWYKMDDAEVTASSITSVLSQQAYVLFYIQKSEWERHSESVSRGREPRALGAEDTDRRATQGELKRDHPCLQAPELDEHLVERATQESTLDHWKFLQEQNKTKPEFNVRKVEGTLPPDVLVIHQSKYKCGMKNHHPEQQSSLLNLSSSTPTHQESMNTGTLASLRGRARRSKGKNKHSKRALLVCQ
# UCHL1 inh = human UCHL1 deubiquitinase inhibition. P09936. hit rate 0.2% among 47,000. purified UCHL1, Ub-rhodamine cleavage fluorescence. inhibition, % at 20 µM
# USP8 inh = blocks human USP8 ubiquitin-rhodamine cleavage; P40818; purified USP8, Ub-rhodamine cleavage fluorescence, 30 min; inhibition, % at 20 µM; hit rate 4.2% among 47,000; AID 1645853
# An asterisk follows results filed as active; i = inactive; nt = no result shown. This is a sample that favours compounds with a hit; in the whole collection about 13% have one here. Rule as the data show it: active = inhibition above about 30%; inactive = the rest.
SMILES,USP10 block,USP7 inh,USP30 block,USP17 inh,UCHL1 inh,USP8 inh
O=C(Cn1cnc(-c2noc(-c3ccc(F)cc3)n2)c1)NC1CCCCC1,11,6,29,26,3,52*
CCCCNC(=O)c1cccc(Nc2cc(C)nc3nc(-c4cccnc4)nn23)c1,2,0,38*,32*,-4,0
COCCCNC(=O)COc1c(-c2ccc(OC)cc2)oc2ccccc2c1=O,-1,0,49*,23,4,29
Cc1cc(C)c(NC(=O)Cn2c(=O)n(Cc3ccccc3)c(=O)c3nn(C)cc32)c(C)c1,1,4,85*,68*,5,41*
O=C(Nc1ccc(-c2nn3cnnc3s2)cc1)c1ccc(Br)cc1,15,3,-15,-9,-1,14
COCC1CN(S(=O)(=O)c2cccc(C)c2)Cc2ccnn2C1 (configuration not stated),2,0,0,-13,-2,-52
O=C(CCc1ccc2[nH]ccc2c1)NCc1ccc(F)cc1,-5,-10,-55,-21,-4,-12
CC(=O)N1CCSc2ccc(S(=O)(=O)Nc3cc(Cl)ccc3C)cc21,0,-1,7,-15,-2,-2
Cc1ccc(NC(=O)c2cc(C3CC3)n3nccc3n2)c(F)c1,-3,0,14,3,1,4
Cc1ccc(C(C(=O)NC2CCCCC2)N(C(=O)CCCC(=O)Nc2ccccn2)c2ccc3c(c2)OCCO3)cc1 (configuration not stated),20,5,38*,48*,4,8
COc1ccc2ncc(S(=O)(=O)c3ccccc3)c(N3CCCC3)c2c1,5,7,-5,1,4,9
CC(=O)Nc1ccc(S(=O)(=O)NCc2ccc(C(=O)NCc3ccccc3Cl)cc2)cc1,1,-5,-6,-6,1,-6
COCCn1cc(CN2CCC(O)(c3ccccc3F)CC2)c2ccccc21,0,3,35*,9,0,32*
O=c1c(NCc2ccccc2Cl)nccn1Cc1ccc(F)cc1,9,-8,30*,19,8,21
O=C1C/C(=C\c2ccc3c(c2)OCO3)Cc2ccccc21,9,3,9,23,2,6
Cc1ccc2nc3c(cc2c1)CCN3S(=O)(=O)c1ccc(F)cc1,-2,2,-22,1,0,-4
COc1nc(OC)nc(N2CCC(NC(=O)C(Cc3ccccc3F)NC(C)=O)CC2)n1 (configuration not stated),-1,5,42*,14,0,9
CC1=C(c2ccccc2)S(=O)(=O)N=C1N1CCCN(C(=O)c2cc(F)cc(F)c2)CC1,0,0,0,-26,0,-147
COCCNC(=O)CN(Cc1ccc2c(c1)OCO2)C(=O)CCC(=O)Nc1ccccn1,-2,-2,-1,-3,-1,-1
Cc1cc(NC(=O)CNc2ccccc2F)no1,-1,-2,-35,-15,-1,1
CCCCC(=O)Nc1nnc(C2CC(=O)N(c3ccc(C)cc3)C2)s1 (configuration not stated),4,3,-1,12,0,52*
O=c1ccc(-c2noc(-c3n[nH]c4ccccc34)n2)c[nH]1,0,-13,-194,-27,-17,56*
c1ccc(-c2cnc([C@@H]3COCCN3Cc3csnn3)[nH]2)cc1,2,5,12,6,1,16
Cc1noc2nc(C)n(CC(=O)NCC(C)c3ccccc3)c(=O)c12 (configuration not stated),0,1,-3,3,0,0
Cc1cc(C(=O)COC(=O)c2ccc[nH]c2=O)c(C)n1-c1ccc2c(c1)OCO2,3,-13,-30,67*,0,30*
SMILES,USP10 block,USP7 inh,USP30 block,USP17 inh,UCHL1 inh,USP8 inh
CCc1nnc(-c2ccc3ccn(CC(=O)N4CCN(c5ccccn5)CC4)c3c2)o1,33*,-12,39*,76*,17,92*
COc1ccc(CCNC(=O)c2ccc(N3C(=O)[C@@H]4Cc5c([nH]c6ccccc56)C(c5ccc(C)cc5)N4C3=O)cc2)cc1 (some centres not stated),-8,-41,i,-99,-52,-137
O=C(Cn1cc(C(=O)C(F)(F)F)c2ccccc21)N1CCCC1,-1,-1,nt,-6,0,2
O=C(CCc1nnc2n(Cc3ccc(F)cc3)c(=O)c3ccccc3n12)N1CCN(c2ccccn2)CC1,6,-10,53*,21,1,5
CC(C)=CCc1cccc2c1N[C@H]1N3C(=O)/C4=C/c5c([nH]c6ccccc56)C(C)(C)/C=C\N4C(=O)[C@H]3C[C@@]21O,0,-51,17,5,3,0
CC(=O)N1[C@@H](CNC(=O)Cc2ccccc2F)C[C@@]2(C)[C@@H](O)CCCC[C@@H]12,2,4,10,15,2,12
CC(=O)c1ccc(S(=O)(=O)Nc2ccc(C(=O)O)cc2)cc1,3,1,-95,-29,0,8
CCOc1ccc(NC(=O)CNc2nc(Nc3ccc(OC)cc3)nc(Nc3ccc(OC)cc3)n2)cc1,29,4,69*,58*,1,10
CCN(c1ccc(NC(=O)CSc2nccc(=O)[nH]2)cc1)C(C)C,3,6,-12,12,6,59*
CCc1ccc(NC(=O)C(C)OC(=O)/C=C/c2ccc(S(=O)(=O)Nc3cccc(S(N)(=O)=O)c3)cc2)cc1 (configuration not stated),33*,9,15,33*,4,18
Cc1csc(SCc2cc(=O)c(OC(=O)c3cccc(F)c3)co2)n1,6,-20,-12,18,3,61*
CC(=O)c1cccc(NC(=O)c2ccc(-c3csc(C)n3)cc2)c1,-1,0,-50,53*,-3,0
COc1cc(C(=O)Nc2ccc(-c3csc(C)n3)cc2)cc(OC)c1OC,-1,0,-32,-9,5,9
CCc1ccc2[nH]c(=O)c(CN(CCCO)C(=O)Nc3cccc(Cl)c3)cc2c1,4,3,-3,1,4,-2
O=C(CNc1ccc(F)cc1F)Nc1ccc2c(c1)OC(F)(F)O2,7,-3,-7,0,5,3
O=C1Nc2cc3c(cc2Sc2ccccc21)OCCO3,4,9,60*,67*,8,-14
CCC(C)S(=O)(=O)N1CCC(c2onc(OC)c2C)CC1 (configuration not stated),-1,-3,5,0,-1,0
COC(=O)c1cc2c(ccn2C)n1CC(=O)N1CC(C)CC(C)C1 (configuration not stated),-5,-20,i,-131,-15,-11
Cc1[nH]c2ccc(F)cc2c1CCNC(=O)c1cc2cc([N+](=O)[O-])ccc2oc1=O,7,5,14,-32,4,-14
Cc1cccc(NC(=O)CCc2nnc3c(=O)n(-c4cccc(F)c4)ccn23)c1,6,7,-1,7,8,38*
CCCCCn1c(Sc2ccc(C)cc2)nc2c1c(=O)[nH]c(=O)n2C,9,7,53*,34*,8,15
